Most compounds without a hit are left out; they make up all but 0.77% or so of the library.
Tb PYK inh: inhibitors of Trypanosoma brucei pyruvate kinase; Potency, µM (series often up to 76.8 µM), for the others: at the highest dose activity, negative = inhibition, most hits filed as inhibitors; hit rate 0.12% among 410,000; TbPYK enzyme, Kinase-Glo Plus ATP luminescence, 45 min; Q57TT1; note: % is set by controls: 0 for no effect and ±100 for the full control effect; nearly all actives have a fitted effect of over 50% in size
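Glycolytic pyruvate kinase of T. brucei was incubated with substrate, test compound and 130 uM ADP for 45 minutes at room temperature. Luminescent Kinase-Glo Plus signal was measured after 10 minutes.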
RE007 growth inh: less growth of the S. pombe RE007 Vpr strain; S. pombe RE007 Vpr strain, BacTiter-Glo ATP luminescence, 24 h; Potency, µM (series often up to 92.2 µM), for the others: at the top dose activity change, negative = less growth, hits mostly inhibitors; hit rate 0.21% among 360,000; AID 651644; active = well fitted falling curve with a large enough effect; inconclusive = small, poorly fitted or top-dose-only effect; inactive = no such curve, though single readings can be large or run the other way; note: % is set by controls: 0 for no effect and ±100 for the full control effect; nearly all actives have a fitted effect of over 50% in size
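Fission yeast RE007 carrying one integrated HIV-1 vpr copy, seeded at OD 0.01 in PMG+AL medium with 23 nL pinned compound. Grown 24 h at 30 degrees; viability read by BacTiter-Glo luminescence after 5 min.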
NS1 function inh: influenza NS1 inhibition. Potency, µM (doses to about 46.1 µM), for inactives: top-dose activity, positive = more growth. AID 2326. hit rate 0.4% among 270,000; calls by dose curve; note: actives are rising curves; nearly all actives have a fitted effect of over 50% in size
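A cell-based growth assay was used: compounds that relieve NS1-induced slow growth of budding yeast raise OD600. Assay medium was yeast nitrogen base with ammonium sulphate and -URA supplement, pH 6.0, with 2% galactose.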
LmPK inhibitor: blocks Leishmania mexicana pyruvate kinase activity | Q27686 | AID 1721 | hit rate 0.37% among 290,000 | purified LmPK, Kinase-Glo ATP luminescence, 1 h | Potency, µM (doses to about 57.5 µM), without a hit: at the top dose activity change, negative = inhibition, most hits filed as inhibitors; note: % is set by controls: 0 for no effect and ±100 for the full control effect
Target sequence (Q27686 whole entry, looked up): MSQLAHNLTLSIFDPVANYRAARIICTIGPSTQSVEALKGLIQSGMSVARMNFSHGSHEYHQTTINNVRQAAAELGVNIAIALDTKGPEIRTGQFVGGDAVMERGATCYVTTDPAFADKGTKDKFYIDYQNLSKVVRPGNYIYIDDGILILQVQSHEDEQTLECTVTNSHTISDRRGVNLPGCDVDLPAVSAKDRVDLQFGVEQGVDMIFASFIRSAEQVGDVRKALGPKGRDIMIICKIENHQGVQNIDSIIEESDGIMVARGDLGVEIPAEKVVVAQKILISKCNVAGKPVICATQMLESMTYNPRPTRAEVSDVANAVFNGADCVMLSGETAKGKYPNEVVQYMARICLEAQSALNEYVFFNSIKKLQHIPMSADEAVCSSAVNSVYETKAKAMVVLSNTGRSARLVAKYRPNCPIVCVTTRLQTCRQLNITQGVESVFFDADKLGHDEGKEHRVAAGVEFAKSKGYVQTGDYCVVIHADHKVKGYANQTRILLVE
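Purified LmPK (0.1 nM) with 0.5 mM PEP and 0.1 mM ADP in imidazole buffer pH 7.2 with MgCl2/KCl, 1 h at room temperature. ATP formed was read by luciferase luminescence and normalized to no-enzyme and uninhibited controls.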
Numbers without * were called inactive; u = inconclusive; x = no result shown; ! = a repeat was not active; [ ] = dose if it differs, or a comment. Unless noted, calls come from the whole dose curve; as a rule, active = well fitted curve in the direction sought with a large enough effect; inconclusive = small, poorly fitted or top-dose-only effect, or another doubt; inactive = no such curve, though single readings can be large; an effect the other way counts as inactive or inconclusive. Potency is the fitted concentration of half-maximal effect.

SMILES	Tb PYK inh	RE007 growth inh	NS1 function inh	LmPK inhibitor
Cc1cc(C)cc(NC(=O)NCCn2nnc3cc(S(=O)(=O)N(C)C)ccc32)c1	3%	x	x	x
CN=c1sc2c(n1C)C(=O)c1ccccc1C2=O	-25%	10µM*	x	x
O=C(CCN1CCc2ccccc21)c1ccc2c(c1)OCCO2	-8%	u	17%	-21%
COc1ccc(-c2cn3cccnc3n2)cc1NC(=O)Nc1ccc(Cl)cc1	1%	x	x	x
CCOc1ccc(/C=N/NC(=O)c2[nH]ncc2Br)c(O)c1	u	u	-31%	7.9µM*
CCCCn1c(C23CC4CC(CC(C4)C2)C3)n[nH]c1=S	6.3µM*	8%	-64%	-15%
O=C(Nc1ccccc1)Nc1ccc(-n2ccc(C(F)(F)F)n2)cc1	2%	-2%	0%	-5%
Nc1ccc2c(c1)C(=O)C(=O)c1ccccc1-2	u	25µM*	-211%	u
CCN(CC)C(=O)c1c(-c2ccccc2)c(-c2ccccc2)nn(CC)c1=O	-2%	x	x	x
CCOC(=O)C1=C(CSc2nc(-c3ccccc3)ccc2C#N)OC(N)=C(C#N)C1c1ccccc1 (stereo not drawn)	-18%	-15%	18%	0%
S=c1[nH]nc(Cc2cccc3ccccc23)n1-c1ccccc1	5µM*	11%	-3%	14µM*
CC(C)(C)C1=CC=C(C(C)(C)C)C(=O)C1=O	x	x	-1%	22µM*
CCCCN(C(=O)C1CCCO1)c1c(N)n(CCC)c(=O)[nH]c1=O (stereo not drawn)	3%	-6%	x	x
O=C(Nc1cccc(Cl)c1Cl)c1cc(S(=O)(=O)N2CCCCC2)ccc1F	-4%	x	x	x
Cn1cccc1Cc1nnc(SCC(=O)N2CCc3ccccc32)n1-c1ccc(F)cc1	8%	-5%	-10%	-2%
Cc1ccc(NC(=O)c2ccoc2C)cc1C	-24%	-21%	-13%	14µM*
CCc1ccc(C2CC(=O)c3c([nH]c(C(=O)OC4CCC(C)CC4)c3C)C2)cc1 (stereo not drawn)	8%	x	x	x
O=c1cc(-c2ccc(O)cc2)oc2c(-c3c(O)cc(O)c4c(=O)cc(-c5ccc(O)cc5)oc34)c(O)cc(O)c12	2%	10%	x	x
C=CCNC(=O)N1CCc2nc(-c3ccccc3)c3c(c2C1)CO[C@@H](C)C3	x	x	x	4%[11.5 µM]
Cc1cccc(Nc2nc3c(s2)CCCC3)c1	-6%	25µM*	14%	-6%
N#C/C(=C\c1cccnc1)C(=O)Nc1cccc2ccccc12	-22%	32µM*	0%	5%
N#Cc1ccc2sn(-c3ccccc3)c(=O)c2c1	4µM*	7.9µM*	x	x
O=S(=O)(c1ccccc1)N1CCC2(CCCN(c3ccncc3)C2)CC1	11%	x	x	x
CNc1nc(-c2ccccc2)[n+](-c2ccc(C)cc2)s1	u	1%	-9%	22µM*
Cc1ccc(C(=O)c2no[n+]([O-])c2C(=O)c2ccc(C)cc2)cc1	-5%	32µM*	-65%	2%
SMILES	Tb PYK inh	RE007 growth inh	NS1 function inh	LmPK inhibitor
COc1ccc(/C=C/C(=O)c2ccccn2)cc1	u	u	x	8.9µM*
c1ccc(CCc2cccnc2)nc1	x	x	-4%	x
O=C(c1ccco1)N1CCC2(CCCN(C(c3ccccc3)c3ccccc3)C2)CC1	-1%	x	x	x
c1ccc(Nc2nc3ccccc3o2)cc1	-6%	u	-56%	16µM*
FC(F)(F)Oc1ccc(Nc2nc3ccccc3o2)cc1	-9%	-24%	-14%	1%
O=C(CSc1ccccc1)N1CCN(S(=O)(=O)c2ccccc2)CC1	-6%	-6%	3%	2%
O=C(COc1ccc2c(c1)OCO2)Nc1nccs1	u	1%	-8%	14µM*
Cc1ccc(-n2c(-c3ccccc3)n[nH]c2=S)c(C)c1	11µM*	22%	24%	-1%
Cc1ccnc(Nc2nc3ccccc3o2)n1	u	-21%	7%	22µM*
CCn1c(C)nc2cc(-c3nc4n(n3)Cc3ccccc3-4)ccc21	u	5.6µM*	-14%	16µM*
COC(=O)c1ccc(N2C(=O)CC(N3CCC(n4c(=O)[nH]c5ccccc54)CC3)C2=O)cc1 (stereo not drawn)	-8%	14µM*	-228%	0%
COc1ccccc1N1CCN(C(=O)c2ccc3nc(-c4ccco4)c(-c4ccco4)nc3c2)CC1	u	22%	14µM*	9%
CCc1c(C)[nH]c2ccc(OC)cc2c1=S	2µM*	-12%	-4%	u
CN(Cc1cn(C)nc1-c1ccccc1F)Cc1nccn1C	0%	-10%	8%	6%
O=C(N/N=C/c1ccc2ncccc2c1)c1ccco1	-19%	-14%	x	14µM*
CSc1nc(O)c(N=Nc2ccc(F)cc2F)c(=O)[nH]1	-16%	25µM*	-37%	16µM*
Cc1cc2c(ncn2Cc2ccccc2)c([N+](=O)[O-])c1C	8%	-10%	-30%	3%
NS(=O)(=O)c1ccc(-c2ccc(C=C3C(=O)NC(=S)NC3=O)o2)cc1	x	x	1%	1%
CCCCN(C)CCCNC(=O)Cn1nc(CC)n2c(cc3sc(C)cc32)c1=O	5%	x	x	x
Cc1ccc(C)n1-c1nnc(N2CCC(C(=O)Nc3ccccc3Br)CC2)s1	3%	x	x	x
C[c-]1[c-](C)[c-](C)[c-](C)[c-]1C.[Fe].c1cc2nccc(N3CCCC3)[c-]2c1 (stereo not drawn)	-16%	-16%	-6%	32µM*!
Cc1ccc(S(=O)c2ccc([N+](=O)[O-])c3nonc23)cc1 (stereo not drawn)	6.3µM*	u	x	x
COc1ccc(N=C2S/C(=C\c3ccco3)C(=O)N2CC(C)C)cc1	3%	u	7%	3%
CC(C)c1ccc(/C=N/NC(=O)c2ccccn2)cc1	-16%	18%	-37%	14µM*
NS(=O)(=O)c1ccc(Nc2nc(-c3ccc(O)cc3)cs2)cc1	-3%	3%	u	-5%
SMILES	Tb PYK inh	RE007 growth inh	NS1 function inh	LmPK inhibitor
CC(C)CC(=O)C[C@H](O)C(Cl)(Cl)Cl	x	x	-12%	x
Cc1sc2c3ccsc3ccc2[n+]1C	8.9µM*	-12%	x	-9%
CCN(CC)C(=O)Cn1c(SCC(=O)Nc2ccc(F)cc2)nc2ccccc21	1%	x	x	x
O=C1OCCN1C(=O)[C@H]1[C@H](c2ccc([N+](=O)[O-])cc2)C(c2ccccc2)=NN1c1ccccc1	3%	-16%	x	x
CC(C)(C)C1CCc2c(sc3nc(SCC(=O)O)nc(N)c23)C1 (stereo not drawn)	u	-1%	5%	25µM*
Cc1cccc(/C(N)=N/OC(=O)c2cccs2)c1	u	u	-199%	13µM*
Cc1c(C(=O)N(Cc2nccn2C)C(C)C)oc2c(F)cccc12	-3%	2%	5%	1%
COc1ccccc1C/C(N)=N/OC(=O)COc1cccc(C)c1	-2%	u	1%	-3%
Cc1ccccc1OCCn1cc(/C=C(\C#N)C(=O)NCc2ccco2)c2ccccc21	-6%	3%	4%	2%
COc1ccc2c(c1OC)C(=O)N(c1cccc(C)c1)C2	-16%	-12%	-36%	14µM*
Cc1ccc(C(=O)CSc2nn3c(=O)c(C(C)(C)C)nnc3s2)cc1	1%	8%	20%	6%
COC(=O)Nc1c(-c2ccccc2)nc2ccccn12	0%	-5%	-8%	-6%
CN(C)C(=O)c1ccc(N=Nc2c(O)c3ccccc3[nH]c2=O)cc1	-29%	18µM*	x	x

Bioassay records: PubChem, National Center for Advancing Translational Sciences (NCATS)
